According to PubChem BioAssay (NCATS):
Unmarked numbers belong to inactive results. Inconclusive results are not listed. Entries that show only a call come without a potency. Calls of active or inactive are those of the source. Calls come from the whole dose curve; as a rule, active = well fitted curve in the direction sought with a large enough effect; inconclusive = small, poorly fitted or top-dose-only effect, or another doubt; inactive = no such curve, though single readings can be large; an effect the other way counts as inactive or inconclusive. Where a SMILES comes first, the peptide text is derived from it.

Experiments:
[1] = biological target: Glutathione peroxidase 1 (Homo sapiens) (UniProt P07203); test: Primary qHTS Assay for Inhibitors of Recombinant Selenoprotein Glutathione Peroxidase 1 (GPX1) (AID 1845191); note: nearly all actives have a fitted effect of over 65% in size
Chain of Glutathione peroxidase 1 (Homo sapiens) (P07203 whole entry, looked up): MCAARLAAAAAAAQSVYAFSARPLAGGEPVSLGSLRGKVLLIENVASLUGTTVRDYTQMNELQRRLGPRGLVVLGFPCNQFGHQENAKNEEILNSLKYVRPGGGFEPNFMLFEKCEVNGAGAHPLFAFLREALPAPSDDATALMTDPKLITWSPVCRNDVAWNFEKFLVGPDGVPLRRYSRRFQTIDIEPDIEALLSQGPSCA
Summary of the method: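 GR-coupled assay: compounds preincubated 30 min at room temperature with GPX1, then reaction started with CHP; final 10 nM GPX1, 1 mM GSH, 0.5 mM CHP, 0.5 mM NADPH, 100 nM GR, 0.01% BSA, pH 7.5 Tris buffer. NADPH fluorescence (340/450 nm) read at 0 and 15 min.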

[2] = biological target: Phospholipid hydroperoxide glutathione peroxidase GPX4 (Homo sapiens) (UniProt P36969); test: Primary qHTS Assay for Inhibitors of Recombinant Selenoprotein Glutathione Peroxidase 4 (GPX4) (AID 1845192); note: nearly all actives have a fitted effect of over 65% in size; for activity change, negative = inhibition: series mostly up to about 50 µM
Chain of Phospholipid hydroperoxide glutathione peroxidase GPX4 (Homo sapiens) (P36969 whole entry, looked up): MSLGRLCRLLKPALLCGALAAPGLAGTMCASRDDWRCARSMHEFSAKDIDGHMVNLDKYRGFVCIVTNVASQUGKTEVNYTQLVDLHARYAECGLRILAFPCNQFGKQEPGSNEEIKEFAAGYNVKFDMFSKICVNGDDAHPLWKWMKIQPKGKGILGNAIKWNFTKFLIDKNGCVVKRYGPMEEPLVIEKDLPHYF
Summary of the method: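 GR-coupled assay: recombinant GPX4 preincubated 30 min with compound at room temperature; final 200 nM GPX4, 1 mM GSH, 0.5 mM cumene hydroperoxide, 0.5 mM NADPH, 100 nM GR, 0.01% BSA, pH 7.5 Tris. NADPH fluorescence (340/450 nm) read at 0 and 15 min.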

[3] = biological target: Luciferin 4-monooxygenase (Photinus pyralis) (UniProt P08659); test: Primary firefly luciferase (FLuc) qHTS assay for identification of artifact compounds. (AID 1845220); note: nearly all actives have a fitted effect of over 60% in size; for activity change, negative = inhibition: series mostly up to about 54 µM
Summary of the method: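 Enzymatic FLuc inhibition assay: compounds pre-exposed to luciferin/ATP (10 uM each) for 15 min, then purified P. pyralis enzyme at 10 nM added. Read-out: luminescence at 5 min.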

[4] = Primary fluorescence-based thiol-reactive (MSTI) qHTS assay for identification of artifact compounds. (AID 1845221); note: nearly all actives have a fitted effect of over 65% in size; note: potency is the fitted concentration of half-maximal effect;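 for activity change, negative = thiol reactive: series mostly up to about 54 µM; thiol-reactive compounds lower the probe fluorescence signal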
Summary of the method: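 Reactivity toward the thiol probe MSTI (4 uM) is scored by fluorescence at Ex/Em 525/598 nm after 1 h at room temperature. Acetyl-MSTI and MSTI define the activity scale.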

[5] = test system: Nanoluciferase (engineered Oplophorus gracilirostris luciferase); test: Primary Nanoluciferase (NLuc) qHTS assay for identification of artifact compounds. (AID 1845222);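 note: NLuc secreted into diluted conditioned medium of S16 cells; series mostly up to about 54 µM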
Summary of the method: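 S16 cell supernatant NLuc, 1:55; cpds qHTS; 15 min RT dark; Nano-Glo substrate 1:100, 5 min; luminescence; Hill fit of % inhibition.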

Compound	Potency [1]	Potency [2]	Potency [3]	Potency [4]	Potency [5]	outcome [3]	activity change, negative = thiol reactive [4]	activity, negative = inhibition [5]	activity change, negative = inhibition [3]
CC1(C)CCC[C@]2(C)C1CC=C(CO)[C@H]2CC/C(=C/CO)CO (stereo not given in full)	inactive	inactive	inactive	inactive	inactive				
C=C1C(=O)OC[C@H]2C(C(=O)O)=CC3CC(C)(C)C[C@@]132 (stereo not given in full)	inactive	inactive	inactive	21.2 µM (active)	inactive				
C/C=C1\[C@H](O[C@@H]2O[C@H](CO)[C@@H](O)[C@H](O)[C@H]2O)OC=C(C(=O)OCCc2ccc(O)cc2)[C@H]1CC(=O)OCCc1ccc(O)cc1	inactive	inactive	inactive	inactive	inactive				
CC1(C)CC[C@]2(C(=O)O[C@@H]3O[C@H](CO[C@@H]4O[C@H](CO)[C@@H](O)[C@H](O)[C@H]4O)[C@@H](O)[C@H](O[C@@H]4O[C@H](CO)[C@@H](O)[C@H](O)[C@H]4O)[C@H]3O)CC[C@]3(C)C(=CCC4[C@@]5(C)CC[C@H](O[C@@H]6OC[C@@H](O)[C@H](O)[C@H]6O)[C@@](C)(C(=O)O)C5CC[C@]43C)[C@@H]2C1 (stereo not given in full)	inactive	inactive				inactive [at 11.6 µM]	183% [at 11.5 µM]	1.63% [at 11.6 µM]	
COCc1c(O)c(C(=O)O)c(C)c2c1OC(=O)c1c(C)cc(O)c(CO)c1O2	inactive	inactive	inactive	5.21 µM (active)	inactive				
CC(=O)OC1CC(=O)C2(C)C3CC4=C(OC(C)CC4=O)OC3(C)CCC2C1(C)C (stereo not given)	inactive	inactive	inactive	11.6 µM (active)	inactive				
CO[C@H]1c2cc(C(C)C)c(O)c(O)c2[C@@]23CCCC(C)(C)C2[C@@H]1OC3=O (stereo not given in full)	inactive	inactive	inactive	1.47 µM (active)	inactive				
C[C@@H]1O[C@@H](O[C@H]2[C@H](O)[C@@H](O[C@@H]3O[C@H](CO)[C@H](O)[C@H](O)[C@H]3O)[C@H](O[C@H]3CC[C@@]4(C)C(CC[C@]5(C)C4CC=C4[C@@H]6CC(C)(C)CC[C@]6(C(=O)O[C@@H]6O[C@H](CO)[C@@H](O)[C@H](O)[C@H]6O)CC[C@]45C)C3(C)C)O[C@@H]2C(=O)O)[C@H](O)[C@H](O)[C@H]1O (stereo not given in full)	inactive	inactive				inactive [at 11.6 µM]	349% [at 11.5 µM]	2.46% [at 11.6 µM]	
CC1(O)CC(O)C2C(C(=O)O)=COC(OC3OC(CO)C(O)C(O)C3OC(=O)/C=C/c3ccc(O)cc3)C21 (stereo not given)	inactive	inactive	inactive	4.12 µM (active)	inactive				
H-DPPDPDRFYGMM-NH2	inactive	inactive	inactive	inactive	inactive				
CC1(C)CC[C@]2(C(=O)O)CC[C@]3(C)C(=CCC4[C@@]5(C)C[C@@H](O)[C@H](O)[C@@](C)(CO)C5CC[C@]43C)C2C1 (stereo not given in full)	inactive	inactive	inactive	inactive	inactive				
CC(=O)O[C@H]1C[C@@]2(C)[C@@H](CC[C@H]3[C@@]4(C)C=CC(=O)[C@@H](C)[C@@H]4[C@H](OC(C)=O)C(=O)[C@@]32C)/C1=C(\CCC=C(C)C)C(=O)O	inactive	inactive	inactive	inactive	inactive				
C=C[C@]1(C)C[C@@H](OC(=O)CSC2C[C@H]3CC[C@@H](C2)N3C)[C@]2(C)[C@H](C)CC[C@]3(CCC(=O)[C@H]32)[C@@H](C)[C@@H]1O (stereo not given in full)	inactive	inactive	inactive	inactive	inactive				
O=C(NCC(=O)N1CCCC1)Nc1ccc2ccccc2c1	inactive	inactive	inactive	inactive	inactive				
C[C@@H]1O[C@@H](O[C@H]2[C@H](OC(=O)[C@]34CCC(C)(C)C[C@H]3C3=CCC5[C@@]6(C)C[C@@H](O)[C@@H](O[C@@H]7O[C@H](CO)[C@@H](O)[C@H](O)[C@H]7O)[C@@](C)(CO)C6[C@H](O)C[C@@]5(C)[C@]3(C)CC4)OC[C@H](O)[C@@H]2O)[C@H](O)[C@H](O[C@@H]2OC[C@](O)(CO)[C@H]2O)[C@H]1O[C@@H]1OC[C@@H](O)[C@H](O[C@H]2O[C@H](C)[C@@H](O)[C@H](O)[C@@H]2O)[C@H]1O (stereo not given in full)	inactive	inactive					412% [at 11.5 µM]	0% [at 11.6 µM]	1.3% [at 11.6 µM]
CC1=C2C[C@@]3(C)[C@@H](CCC[C@@H]3C)C[C@@]2(O)OC1=O	inactive	inactive	inactive	inactive	inactive				
O=C(O)CC/C=C\C[C@H]1CO[C@@H](c2ccccc2Cl)O[C@H]1c1ccccc1O	inactive	inactive	inactive	inactive	inactive				
O=c1[nH]ccc2nc(-c3ccc(CN4CCC(c5nc(-c6ccccn6)n[nH]5)CC4)cc3)c(-c3ccccc3)cc12	inactive	inactive	inactive	inactive	inactive				
CC1(C)CC[C@]2(C(=O)O)CC[C@]3(C)C(=CCC4[C@@]5(C)CC[C@H](O[C@@H]6O[C@H](C(=O)O)[C@@H](O)[C@H](O[C@@H]7O[C@H](CO)[C@H](O)[C@H](O)[C@H]7O)[C@H]6O[C@@H]6O[C@H](CO)[C@@H](O)[C@H](O)[C@H]6O)C(C)(C)C5CC[C@]43C)[C@@H]2C1 (stereo not given in full)	inactive	inactive					227% [at 6.41 µM]	-1.21% [at 6.45 µM]	-14.9% [at 6.45 µM]
O=C(O)C(Cc1ccccc1)NC(=O)C1CCCN1 (stereo not drawn) (H-Pro-Phe-OH; configuration not given here)	inactive	inactive	inactive	inactive	inactive				
COC(=O)C1=COC(OC2OC(CO)C(O)C(O)C2O)C2C(C)C(OC(=O)/C=C/c3ccc(O)cc3)C(O)C12 (stereo not given)	inactive	inactive	inactive	11.6 µM (active)	inactive				
